Measurements: PubChem BioAssay (Tox21)
A number with no mark means an inactive call. Inconclusive results are not listed. Where a call stands in place of a potency, no number is given. Calls of active or inactive are those of the source. The call rests on the fitted dose curve. Residues, ends and D or L forms follow the SMILES beside them.

Assays:
[1] = target: Acetylcholinesterase (Homo sapiens) (UniProt P22303); experiment: Acetylcholinesterase (AChE) small molecule antagonists: colormetric cell-based qHTS assay (AID 1347395); details: SH-SY5Y cells AChE activity, colorimetric (Ellman); series mostly up to 115 µM; further: nearly all actives have a fitted effect of over 30% in size; further: potency means the concentration at half of the fitted maximal effect
Summary of the method: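 Quantitative HTS in attached SH-SY5Y cells: 30 min compound exposure, then 90 min with acetylthiocholine and DTNB at 37 C; colour from thiocholine reports AChE activity.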

[2] = target: Acetylcholinesterase (Homo sapiens) (UniProt P22303); experiment: Acetylcholinesterase (AChE) small molecule antagonists: enzyme-based qHTS assay (AID 1347397); details: Potency: AChE enzyme activity inhibition; outcome: AChE enzyme activity inhibition; series mostly up to 115 µM; further: nearly all actives have a fitted effect of over 55% in size; further: potency means the concentration at half of the fitted maximal effect
Summary of the method: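 Tox21 library chemicals are tested in qHTS format against recombinant human AChE. The enzyme, dispensed at 50 mU/mL, sits with compound for 30 min at room temperature. A DTNB–acetylthiocholine cocktail follows, and colour is read after 10 min.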

[3] = target: Acetylcholinesterase (Homo sapiens) (UniProt P22303); experiment: Acetylcholinesterase (AChE) small molecule antagonists: fluorescence cell-based qHTS assay (AID 1347398); details: SH-SY5Y cells; Potency: AChE activity; outcome: AChE activity; series mostly up to 115 µM; further: nearly all actives have a fitted effect of over 50% in size; further: potency means the concentration at half of the fitted maximal effect
Summary of the method: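 Cellular AChE inhibition: SH-SY5Y cells treated with test chemical for 30 min at 37 C, then acetylthiocholine hydrolysis followed over 40 min at room temperature via thiocholine-reactive Thiolite Green fluorescence (490/520 nm).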

[4] = target: Acetylcholinesterase (Homo sapiens) (UniProt P22303); experiment: Acetylcholinesterase (AChE) small molecule antagonists: enzyme-based qHTS assay with human liver microsomes (AID 1347399); details: Potency: qHTS inhibition; outcome: qHTS inhibition; series mostly up to 115 µM; further: nearly all actives have a fitted effect of over 60% in size
Summary of the method: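 Recombinant human AChE (50 mU/mL in the enzyme mix) and human liver microsomes (0.25 mg/mL final) were preincubated with compound and NADPH (0.25 mg/mL final) for 30 min at 37 C. Acetylthiocholine/DTNB was then added; thiocholine was read colorimetrically after 10 min at room temperature.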

Chain of Acetylcholinesterase (Homo sapiens) (P22303 whole entry, looked up): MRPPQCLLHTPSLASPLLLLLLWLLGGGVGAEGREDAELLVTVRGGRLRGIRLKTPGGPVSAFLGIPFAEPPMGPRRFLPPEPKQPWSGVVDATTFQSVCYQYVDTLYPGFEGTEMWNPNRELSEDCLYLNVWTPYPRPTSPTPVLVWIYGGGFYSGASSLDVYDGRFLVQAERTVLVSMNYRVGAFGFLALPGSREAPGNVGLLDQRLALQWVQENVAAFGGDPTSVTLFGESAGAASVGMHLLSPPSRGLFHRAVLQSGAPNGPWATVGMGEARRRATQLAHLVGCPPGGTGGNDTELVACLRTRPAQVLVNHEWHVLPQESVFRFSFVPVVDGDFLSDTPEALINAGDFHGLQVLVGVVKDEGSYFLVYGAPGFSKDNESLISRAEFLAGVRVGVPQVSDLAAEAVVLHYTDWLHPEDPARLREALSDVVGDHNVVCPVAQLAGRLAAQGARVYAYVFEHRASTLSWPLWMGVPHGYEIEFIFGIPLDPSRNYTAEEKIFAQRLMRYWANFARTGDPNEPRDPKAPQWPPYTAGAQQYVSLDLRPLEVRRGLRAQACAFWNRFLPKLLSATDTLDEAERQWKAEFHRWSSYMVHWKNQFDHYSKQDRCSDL

Structure (SMILES)	Potency [1]	Potency [2]	Potency [3]	Potency [4]	activity, negative = inhibition [1]	activity change, negative = inhibition [2]	activity change, negative = inhibition [3]	activity change, negative = inhibition [4]
CNC(C)=O	inactive	inactive	inactive	inactive	–	–	–	–
C[C@H](CCC(=O)NCC(=O)O)[C@H]1CC[C@H]2[C@@H]3[C@H](O)C[C@@H]4C[C@H](O)CC[C@]4(C)[C@H]3C[C@H](O)[C@]12C	inactive	inactive	inactive	inactive	–	–	–	–
CC(C)NC(=O)c1ccc(C=O)cc1	inactive	inactive	inactive	inactive	–	–	–	–
CCCCC(CC)CNC(=O)CC(C)OC(=O)CCC(=O)O (stereo unspecified)	inactive	inactive	inactive	inactive	–	–	–	–
CC(=O)N[C@@H](CO)C(=O)N[C@@H](CC(=O)O)C(=O)N[C@@H](CCCCN)C(=O)N1CCC[C@H]1C(=O)O (Ac-SDKP-OH)	inactive	inactive	inactive	inactive	–	–	–	–
C=CCCCCCCCCCCCCCC	–	–	–	–	0.819% [at 23.6 µM]	0.291% [at 23.6 µM]	5.43% [at 23.8 µM]	-1.13% [at 23.6 µM]
Cc1ccc(Nc2ccc(O)c3c2C(=O)c2ccccc2C3=O)cc1	inactive	inactive	inactive	inactive	–	–	–	–
CN(C)C(C)(C)CO	inactive	inactive	inactive	inactive	–	–	–	–
O=C(Oc1cccc2cccnc12)c1ccccc1	inactive	inactive	inactive	inactive	–	–	–	–
CCC1Nc2cc(Cl)c(S(N)(=O)=O)cc2S(=O)(=O)N1 (stereo unspecified)	inactive	inactive	inactive	inactive	–	–	–	–
CC(C)c1cccc(C(C)C)c1NC(=O)NS(=O)(=O)c1cc(C(C)(C)O)co1	inactive	inactive	inactive	inactive	–	–	–	–
CC(C)(C)c1cc(C=O)cc(C(C)(C)C)c1O	inactive	inactive	inactive	inactive	–	–	–	–
COc1cc(C)ccc1C(C)C	inactive	inactive	inactive	inactive	–	–	–	–
CCCCCCNC(=O)n1cc(F)c(=O)[nH]c1=O	inactive	inactive	inactive	inactive	–	–	–	–
CC[N+](C)(CC)CCOC(=O)C(O)(c1ccccc1)C1CCCCC1 (stereo unspecified)	inactive	inactive	inactive	inactive	–	–	–	–
CN(C)c1ccc(SC#N)cc1	inactive	inactive	inactive	inactive	–	–	–	–
C=CC(=O)[O-].C=CC(=O)[O-].[Zn+2]	inactive	inactive	inactive	inactive	–	–	–	–
CCN(CC)c1ccc(C=O)cc1	inactive	inactive	inactive	inactive	–	–	–	–
CC/C=C\CCOC(=O)c1ccccc1	inactive	inactive	inactive	inactive	–	–	–	–
CCOc1cccc(N)c1	inactive	inactive	inactive	inactive	–	–	–	–
O=S(=O)(O)c1ccccc1O	inactive	inactive	inactive	inactive	–	–	–	–
COc1cccc([C@H](O)C2CCN(CCc3ccc(F)cc3)CC2)c1OC	inactive	inactive	inactive	inactive	–	–	–	–
C=C(C)C1CC=C(C)C(O)C1 (stereo unspecified)	inactive	inactive	inactive	inactive	–	–	–	–
CC(=O)OC1CCCCC1C(C)(C)C (stereo unspecified)	inactive	inactive	inactive	inactive	–	–	–	–
CCCCC(CC)CN (stereo unspecified)	inactive	inactive	inactive	inactive	–	–	–	–
CC(C)(C)OC(=O)c1ccc(O)cc1	inactive	inactive	inactive	inactive	–	–	–	–
OC[C@H]1O[C@@H](O[C@@H]2[C@@H](CO)O[C@](O)(CO)[C@H]2O)[C@H](O)[C@@H](O)[C@H]1O	inactive	inactive	inactive	inactive	–	–	–	–

Structure (SMILES)	Potency [1]	Potency [2]	Potency [3]	Potency [4]	activity, negative = inhibition [1]	activity change, negative = inhibition [2]	activity change, negative = inhibition [3]	activity change, negative = inhibition [4]
CC(=O)Nc1ccccc1C	inactive	inactive	inactive	inactive	–	–	–	–
O=C(O)CNC(=O)CNC(=O)CNC(=O)CSC(=O)c1ccccc1	inactive	inactive	inactive	inactive	–	–	–	–
Cc1cc(C)c(NC(=O)CN(CC(=O)O)CC(=O)O)c(C)c1Br	inactive	inactive	inactive	inactive	–	–	–	–
Cn1c(=O)c2c(ncn2CC(O)CO)n(C)c1=O (stereo unspecified)	inactive	inactive	inactive	inactive	–	–	–	–
C1OCOCO1	inactive	inactive	inactive	inactive	–	–	–	–
CC(C)(C)N(CCO)CCO	inactive	inactive	inactive	inactive	–	–	–	–
C=CC(C)(O)CC/C=C(\C)CCC=C(C)C (stereo unspecified)	inactive	inactive	inactive	inactive	–	–	–	–
NC(=O)c1ncn([C@@H]2O[C@H](CO)[C@@H](O)[C@H]2O)c1N	inactive	inactive	inactive	inactive	–	–	–	–
CC(C)C1CCC(O)CC1 (stereo unspecified)	inactive	inactive	inactive	inactive	–	–	–	–
OCCC(O)CO (stereo unspecified)	inactive	inactive	inactive	inactive	–	–	–	–
CCCCCCCCCCCCCCN(C)C	–	–	–	–	0.601% [at 23.6 µM]	0.242% [at 23.6 µM]	2.04% [at 23.8 µM]	0.379% [at 23.6 µM]
SC1CCCCC1	inactive	inactive	inactive	inactive	–	–	–	–
CCOc1ccc2[nH]cc(C(=O)NCc3ccccc3)c(=O)c2n1	inactive	inactive	inactive	inactive	–	–	–	–
Cc1cncc(C)c1	inactive	inactive	inactive	inactive	–	–	–	–
C[C@@H]1C[C@H]2[C@@H]3CCC4=CC(=O)C=C[C@]4(C)[C@@]3(F)[C@@H](O)C[C@]2(C)[C@@]1(O)C(=O)CO	inactive	inactive	inactive	inactive	–	–	–	–
Nc1ccc(NCCO)c([N+](=O)[O-])c1	35.6 µM (active)	71 µM (active)	35.6 µM (active)	inactive	–	–	–	–
Cc1ccc(-c2ccccc2)cc1	inactive	inactive	inactive	inactive	–	–	–	–
CCCCCCCCC(=O)OCC(C)OC(=O)CCCCCCCC (stereo unspecified)	inactive	inactive	inactive	inactive	–	–	–	–
O=C(O)COCC(=O)O	inactive	inactive	inactive	inactive	–	–	–	–
CC(C)CC(O)CC(C)C	inactive	inactive	inactive	inactive	–	–	–	–
CCCC1CCCC(=O)O1 (stereo unspecified)	inactive	inactive	inactive	inactive	–	–	–	–
C=Cc1ccc(S(=O)(=O)O)cc1	inactive	inactive	inactive	inactive	–	–	–	–
C/C=C/C(=O)Oc1c(CCCCCC(C)C)cc([N+](=O)[O-])cc1[N+](=O)[O-]	inactive	71 µM (active)	inactive	inactive	–	–	–	–
C=C(C)[C@@H]1CCC2=CCC[C@@H](C)[C@]2(C)C1	inactive	inactive	inactive	inactive	–	–	–	–
O=C1c2ccccc2C(=O)c2cc(Cl)ccc21	–	–	–	–	-0.634% [at 10.5 µM]	-1.23% [at 10.5 µM]	0% [at 10.5 µM]	0.0166% [at 10.5 µM]
Nc1ccn([C@@H]2O[C@H](CO)[C@@H](O)C2(F)F)c(=O)n1	inactive	inactive	inactive	inactive	–	–	–	–
CC[N+](CC)(CC)Cc1ccccc1	inactive	inactive	inactive	inactive	–	–	–	–

Structure (SMILES)	Potency [1]	Potency [2]	Potency [3]	Potency [4]	activity, negative = inhibition [1]	activity change, negative = inhibition [2]	activity change, negative = inhibition [3]	activity change, negative = inhibition [4]
O=C[C@H](O)[C@@H](O)[C@H](O)[C@H](O)CO	inactive	inactive	inactive	inactive	–	–	–	–
CCOC(=O)COc1cc(-n2ncc(C(F)(F)F)c(C)c2=O)c(F)cc1Cl	inactive	inactive	inactive	inactive	–	–	–	–
O=C1CCCC(=O)C1	inactive	inactive	inactive	inactive	–	–	–	–
COc1nc(C)nc(Cl)c1NC1=NCCN1	inactive	inactive	inactive	inactive	–	–	–	–
CC1=CC[C@@]23C[C@@H]1C(C)(C)[C@@H]2CC[C@H]3C	inactive	inactive	inactive	inactive	–	–	–	–
CCCCCCCCCCOCC(O)CN (stereo unspecified)	inactive	inactive	inactive	inactive	–	–	–	–
CC(C)C(=O)OCCc1ccccc1	inactive	inactive	inactive	inactive	–	–	–	–
Cc1cc(O)c(C(C)(C)C)cc1C(C)(C)C	inactive	inactive	inactive	inactive	–	–	–	–
CCC(=O)OCCOc1ccccc1	inactive	inactive	inactive	inactive	–	–	–	–
O=[N+]([O-])c1ccc(Nc2ccc(Nc3ccccc3)c(S(=O)(=O)O)c2)c([N+](=O)[O-])c1	inactive	inactive	inactive	inactive	–	–	–	–
CN(C)CCN1CCN(c2cccc(Cl)c2)C1=O	inactive	inactive	inactive	inactive	–	–	–	–
O=S(=O)(O)c1ccc(Nc2nc(Nc3ccc(/C=C/c4ccc(Nc5nc(Nc6ccc(S(=O)(=O)O)cc6)nc(N(CCO)CCO)n5)cc4S(=O)(=O)O)c(S(=O)(=O)O)c3)nc(N(CCO)CCO)n2)cc1	inactive	inactive	inactive	inactive	–	–	–	–
CCOC(=O)C1=NN(c2ccc(Cl)cc2Cl)C(C)(C(=O)OCC)C1 (stereo unspecified)	inactive	inactive	inactive	inactive	–	–	–	–
NC(=S)N/N=C/c1cccnc1	inactive	inactive	inactive	inactive	–	–	–	–
CC(C)(C)C(=O)O	inactive	inactive	inactive	inactive	–	–	–	–
CCC(CC)CO	inactive	inactive	inactive	inactive	–	–	–	–
CCCCCCCCCCCCCCCC(=O)OC/C=C(C)/C=C/C=C(C)/C=C/C1=C(C)CCCC1(C)C	inactive	inactive	inactive	inactive	–	–	–	–
Cc1ccc(=O)n(-c2ccccc2)c1	inactive	inactive	inactive	inactive	–	–	–	–
C=C1C[C@@]23CC[C@H]4[C@@](C)(CCC[C@@]4(C)C(=O)O[C@@H]4O[C@H](CO)[C@@H](O)[C@H](O)[C@H]4O)[C@@H]2CC[C@]1(O[C@@H]1O[C@H](CO)[C@@H](O)[C@H](O[C@@H]2O[C@H](CO)[C@@H](O)[C@H](O)[C@H]2O)[C@H]1O[C@@H]1O[C@H](CO)[C@@H](O)[C@H](O)[C@H]1O)C3	inactive	inactive	inactive	inactive	–	–	–	–
O=C(O)C1CCC1	inactive	inactive	inactive	inactive	–	–	–	–
COc1c(Br)cc(Br)c(C)c1Br	inactive	inactive	inactive	inactive	–	–	–	–
NS(=O)(=O)c1cc(C(=O)NN2C[C@H]3[C@H]4CCC(C4)[C@H]3C2)ccc1Cl	inactive	inactive	inactive	inactive	–	–	–	–
C=CC(=O)OCCCl	inactive	inactive	inactive	inactive	–	–	–	–
CCCCCCOC(=O)CCCCC	inactive	inactive	inactive	inactive	–	–	–	–
CC1(CO)CN(c2ccccc2)NC1=O (stereo unspecified)	inactive	inactive	inactive	inactive	–	–	–	–
